BAZ2B inh = blocks human BAZ2B. Q9UIF8. Potency, µM (top dose mostly 114 µM), for inactives: at the top dose activity change, negative = inhibition, usual class: inhibitors. actives 4.4% (n = 360,000). AID 504333. AlphaScreen BAZ2B-H3K14Ac peptide displacement; further: on the % scale 0 is the no-effect control and ±100 the full control effect; nearly all actives have a fitted effect of over 60% in size
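BAZ2B (50 nM) with biotin-H3(5-23)K14Ac peptide (50 nM) in PBS pH 7.4, 0.01% Tween-20, preformed 30 min, then compound 30 min at room temperature; top concentration 110uM. AlphaScreen streptavidin donor/nickel chelate acceptor beads (10 ug/mL final), 20 min dark, signal read.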
G9a block = inhibitors of human histone lysine methyltransferase G9a | G9a H3K9 monomethylation, AlphaScreen, 2 h | actives 8.8% (n = 350,000) | AID 504332 | Potency, µM (highest dose often 102 µM), inactives show at the top dose activity, negative = inhibition, most hits filed as inhibitors; further: on the % scale 0 is the no-effect control and ±100 the full control effect; nearly all actives have a fitted effect of over 75% in size
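Using a bead-based AlphaScreen, monomethylated H3K9 product from 2 h room-temperature reactions (G9a 20 nM, peptide 500 nM, SAM 20 uM) was detected with 0.5 ug/mL rabbit anti-H3K9me1 antibody.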
PLK1 PBD block = blocks phosphopeptide binding to human PLK1 polo-box domain | Plk1 PBD binding of FITC phosphopeptide, fluorescence polarization | P53350 | actives 2.8% (n = 360,000) | Potency, µM, for the others: max response, negative = inhibition, actives largely listed as inhibitors; further: series mostly up to about 57 µM; on the % scale 0 is the no-effect control and ±100 the full control effect; nearly all actives have a fitted effect of over 65% in size
Target sequence (P53350 whole entry, looked up, the tested form may be a part): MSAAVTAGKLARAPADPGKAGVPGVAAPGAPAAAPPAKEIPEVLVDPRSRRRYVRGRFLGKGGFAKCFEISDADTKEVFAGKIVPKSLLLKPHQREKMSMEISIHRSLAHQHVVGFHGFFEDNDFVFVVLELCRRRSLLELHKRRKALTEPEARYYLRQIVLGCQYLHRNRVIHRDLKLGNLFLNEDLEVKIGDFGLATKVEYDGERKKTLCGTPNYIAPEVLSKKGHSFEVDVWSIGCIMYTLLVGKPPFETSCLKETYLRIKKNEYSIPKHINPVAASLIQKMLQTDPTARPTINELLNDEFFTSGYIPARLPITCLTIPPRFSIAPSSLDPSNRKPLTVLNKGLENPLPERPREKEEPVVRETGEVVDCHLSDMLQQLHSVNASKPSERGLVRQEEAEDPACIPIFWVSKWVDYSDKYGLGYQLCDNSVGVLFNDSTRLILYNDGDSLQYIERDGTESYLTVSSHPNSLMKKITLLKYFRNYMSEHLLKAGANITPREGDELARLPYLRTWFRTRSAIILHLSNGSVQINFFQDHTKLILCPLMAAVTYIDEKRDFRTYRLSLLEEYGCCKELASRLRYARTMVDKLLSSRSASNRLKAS
JMJD2A Tudor inh = blocks the human JMJD2A Tudor domain | AID 504339 | actives 4.4% (n = 390,000) | Potency, µM (highest dose often 114 µM), inactives show at the highest dose activity change, negative = inhibition, actives largely listed as inhibitors | O75164 | AlphaScreen JMJD2A-Tudor / H3K4me3 peptide binding; further: on the % scale 0 is the no-effect control and ±100 the full control effect; nearly all actives have a fitted effect of over 50% in size
Sfp inh = blocks B. subtilis Sfp PPTase activity; AID 1490; Potency, µM, for inactives: largest response in the series, negative = inhibition, most hits filed as inhibitors; Q9F4F7; actives 3.5% (n = 310,000); Biochemical Sfp PPTase activity, qHTS;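 further: the enzyme is Sfp with the accession as filed and its product quenches rhodamine fluorescence; 0% = enzyme reaction without inhibitor and -100% = no enzyme wells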
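Sfp 15 nM + cpd, 15 min RT; start w/ rhodamine-CoA 5 uM, BHQ-2-YbbR 12.5 uM (final); 50 mM Hepes pH 7.6, 10 mM MgCl2, 0.01% NP-40, 0.01% BSA; read 525/598 nm at 0 and 30 min.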
HP1b chromo inh = blocks HP1-beta chromodomain binding to methylated histone tails | AlphaScreen HP1-beta / biotin-H3K9me3 peptide binding | Potency, µM (doses to about 114 µM), without a hit: at the highest dose activity change, negative = inhibition, hits mostly inhibitors | actives 0.56% (n = 390,000) | AID 540317; further: nearly all actives have a fitted effect of over 70% in size
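AlphaScreen: HP1-beta (50 nM) preformed 30 min with biotin-H3(1-18)K9me3 peptide (50 nM) in PBS pH 7.4, 0.01% Tween-20. Compound added for 30 min at RT, then streptavidin donor/nickel chelate acceptor beads (10 ug/mL) for 30 min.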
An asterisk follows results filed as active; ? = inconclusive; . = not tested or not shown; [ ] = remark or other dose. Hits are enriched below; roughly 12% of the tested compounds scored in any of these assays. The call rests on the fitted dose curve; in most records, active means well fitted curve in the direction sought with a large enough effect; inconclusive means small, poorly fitted or top-dose-only effect, or another doubt; inactive means no such curve, though single readings can be large; an effect the other way counts as inactive or inconclusive. Potency means the concentration at half of the fitted maximal effect.

SMILES	BAZ2B inh	G9a block	PLK1 PBD block	JMJD2A Tudor inh	Sfp inh	HP1b chromo inh
CCCCCCC1(C)NC(=S)N(c2ccccc2)N1 (stereo unspecified)	.	14µM*	19µM*	?	?	?
COc1ccc(CN(C)Cc2c(O)ccc3ccccc23)cc1	-2%	18µM*	?	0%	-3%	54%
Cc1ccc(/C=C/C(=O)N2CCN(c3ncccn3)CC2)o1	-8%	4µM*	30µM*	28µM*	-105%	?
COc1cccc(C2c3c(-c4ccccc4O)n[nH]c3C(=O)N2CCc2ccc(OC)c(OC)c2)c1 (stereo unspecified)	?	1%[59 µM]	.	?	.	3%
CCCCC(CC)CNC(=O)CN(C)S(=O)(=O)c1ccc2c(c1)c(=O)n(C)c(=O)n2C (stereo unspecified)	-2%[57.1 µM]	1%[59 µM]	.	6%	.	40%
Cc1nc2cnc(Oc3ccccc3)nc2n(C2CC2)c1=O	.	7%[0.501 µM]	.	.	8%	.
O=[N+]([O-])c1ccc(O)c(/C=N/Nc2nn[nH]n2)c1	6.3µM*	-2%	-16%	10µM*	14%	37%
CCOc1ccc(NC(=O)CN2C(=O)NC(C)(c3ccc4c(c3)OCCCO4)C2=O)cc1OCC (stereo unspecified)	.	.	-2%	?	.	3%
NC(=O)C1CCN(Cc2nc3ccccc3c(=O)[nH]2)CC1	-35%	?	1%	3.2µM*	0%	6%
CCOC(=O)C1=C(COC(=O)c2ccccc2OC)NC(=O)NC1C (stereo unspecified)	-5%	3.2µM*	-10%	-5%	.	19%
C[C@]12CCC3C(CC=C4C[C@@H](O)CC[C@@]43C)C1CCC2[C@]1(C)CCC(=O)O1 (stereo partly specified)	56µM*	?	-3%	?	26%	?
CCOc1cc(C(C(=O)NCC2CCCO2)N(C(=O)Cn2nnc3ccccc32)c2ccc(NC(C)=O)cc2)ccc1O (stereo unspecified)	-6%	45µM*	1%	4%	5%	37%
CCCc1c(OCC(O)COc2ccc3c(=O)cc(C(=O)O)oc3c2CCC)ccc(C(C)=O)c1O (stereo unspecified)	.	3%[59 µM]	.	.	-7%	.
O=C(c1ccco1)N1CCN(Cc2c(Cl)cccc2Cl)CC1	2%	7%	-8%	-10%	10%	37%
Cn1c(=O)c2c(nc(NCc3ccccc3)n2C)n(C)c1=O	3%	8%[12.7 µM]	-1%	-15%	7%	21%
CCN(C(=O)COC(=O)C1COc2ccccc2O1)c1c(N)n(Cc2ccccc2)c(=O)[nH]c1=O (stereo unspecified)	.	.	2%	-8%	.	38%
COCCn1nnnc1C(c1ccccc1OC)N1CCN(c2ccccc2)CC1 (stereo unspecified)	-24%	45µM*	1%	45µM*	14%	33%
O=C(NCCNCCO)C1(C(F)(F)F)CC(CCc2ccccc2)CCCO1 (stereo unspecified)	.	.	.	-15%	-25%	1%
Cc1ccc(-c2cc(C(=O)N/N=C/C=C/c3ccccc3)n[nH]2)s1	0%	9%[59 µM]	6.7µM*	-32%	-5%	-15%
COc1ccc(S(=O)(=O)Nc2cccc(-c3ccc(N4CCCC4)nn3)c2)c(OC)c1	-10%	7.9µM*	.	-30%	.	-35%[57 µM]
COc1cc(/C=C/C(=O)OCC(=O)Nc2ccc([N+](=O)[O-])cc2)ccc1O	-7%	.	-5%	-31%	-1%	15%
COc1cc(CN2CCN(S(=O)(=O)c3ccc(NC(C)=O)cc3)CC2)cc(OC)c1OC	50µM*	25µM*	.	22µM*	.	?
COc1ccccc1CN1CC(C(=O)NCc2cc(F)ccc2C)CCC1=O (stereo unspecified)	2%	.	-9%	-26%	-2%	52%
Cc1cc(NC(=O)CSc2nc(-c3ccccc3Cl)nc3c2c(=O)n(C)c(=O)n3C)no1	3%	7%	5%	-2%	8%	25%
O=C(C[n+]1cc(-c2ccc(Cl)cc2)n2c1CCCCC2)c1ccccc1	-4%	11%[12.7 µM]	-15%	-19%	2%	46%
SMILES	BAZ2B inh	G9a block	PLK1 PBD block	JMJD2A Tudor inh	Sfp inh	HP1b chromo inh
CCN(C(=O)Cn1ncc2c1-c1cc(C)ccc1OC2)c1cc(Cl)ccc1OC	-15%	-10%[59 µM]	.	-22%	.	20%
COc1cc2c(cc1OC)C1=C(C#N)CN(C3CCCCC3)CN1CC2	?	45µM*	-5%	?	-13%	14%
O=C(COc1ccccc1)NN1C(=O)CSC1=S	-16%	?	0%	4%	-8%	32%
COc1cccc(CN2CCC(N(CCc3ccccc3)Cc3ccccc3)CC2)c1OC	50µM*	8.9µM*	-9%	0.89µM*	40µM*	?
O=C(/C=C/c1ccc(F)cc1)NCCc1ccc2c(c1)OCCO2	5%	89µM*	-3%	-3%	1%	36%
O=c1cc[nH]c(=S)[nH]1	.	-4%[2.33 µM]	.	.	45µM*	.
COc1ccc(-n2nnnc2SCC(=O)Nc2ccc(OC)cc2OC)cc1	11%	.	1%	2%	1%	31%
CC(C)CNc1oc(-c2ccccc2Cl)nc1C#N	?	40µM*	-20%	-22%	-11%	?
CCCCOc1ccc(C2c3c(oc4ccc(C)cc4c3=O)C(=O)N2CCCN(C)C)cc1OCC (stereo unspecified)	-24%	-36%[59 µM]	.	-23%	.	5%
O=[N+]([O-])c1ccccc1N/N=C/c1ccccc1	-12%	-21%	-4%	-16%	2%	3%
S=C(NCc1cccnc1)Nc1ccc(Oc2ccccc2)cc1	?	.	-26%	-26%	40µM*	-9%
S=c1[nH]nc(-c2ccc(Cl)cc2)n1/N=C/c1cccs1	-10%	.	-19%	-19%	-10%	19%
CCOc1ccc(-c2cn3c(n2)sc2cc(C(=O)NCCCN(CC)CC)ccc23)cc1	2%	-3%[59 µM]	.	7%	.	29%
COc1cc(-c2ccno2)ccc1S(=O)(=O)N1CCN(c2cccc(Cl)c2)CC1	-15%	3%[59 µM]	.	-17%	.	27%
O=C(O)c1ccc(NC(=S)Nc2ccc(S(=O)(=O)Nc3ccccn3)cc2)cc1	.	.	?	-14%	.	-17%
Cn1c2cc(B(O)O)sc2c2cnn(Cc3ccc(F)cc3F)c(=O)c21	-6%	0%[12.7 µM]	.	.	.	.
Cc1cccc(CSc2ccc(S(=O)(=O)N3CCCC3)cn2)c1	54%	14µM*	-13%	80%	.	141%
CCCN1Cc2cccc(C(=O)Nc3ccccc3F)c2C1=O	8%	3%[59 µM]	.	-3%	.	22%
Cc1ccccc1N=Nc1c(O)n(C)c2ccccc12	-14%	7.9µM*	?	-33%	-26%	26%
